Screening data: PubChem, Broad Institute
Not all results are given here.
Vaccinia inh: blocks a specific stage of Vaccinia orthopoxvirus infection. Vaccinia-infected cells, mCherry/Venus stage reporter fluorescence; hits give low values. AID 1053133. activity change (mCherry), % (concentration not given with the values). actives 0.01% (n = 89,000); in the data active = activity change below about -37%, passing the limit was not always enough; tested in A549 cells
* marks the source's active call; other numbers are inactive results.

SMILES	Vaccinia inh
COc1ccc2c3c([nH]c2c1)[C@H](CO)N(C(C)=O)CC31CCN(S(=O)(=O)c2cccs2)CC1	3
CO[C@H]1CN(C)C(=O)c2cc(NC(=O)NC3CCCCC3)ccc2OC[C@@H](C)N(C)C[C@H]1C	16
COC(=O)[C@@H]1[C@@H](CO)[C@@H]2Cn3c(ccc(C4=CCCC4)c3=O)[C@H]1N2CC1CCCC1	1
CN1C(=O)c2cc(NC(=O)C3CC3)ccc2OC[C@@H]2O[C@H](CC(=O)NCc3ccccc3F)CC[C@H]21	26
CO[C@@H]1CN(C)C(=O)c2cc(NS(=O)(=O)CC(F)(F)F)ccc2OC[C@@H](C)N(C(=O)c2ccc3c(c2)OCO3)C[C@@H]1C	17
COCC#Cc1ccc([C@H]2[C@H](CO)N3C(=O)CN(C(=O)c4ccncc4)C[C@@H]23)cc1	16
C[C@@H]1CN([C@@H](C)CO)C(=O)c2cc(NC(=O)C3CCCCC3)ccc2O[C@@H](C)CCCCO[C@H]1CN(C)S(=O)(=O)c1ccccc1	-14
N#C[C@H]1N[C@@H](CO)[C@@H]1c1ccccc1	5
CNC[C@H]1Oc2ccc(NC(=O)NC3CCCCC3)cc2C(=O)N([C@@H](C)CO)C[C@@H]1C	1
CO[C@H]1CN(C)C(=O)c2ccc(NC(=O)c3ccc4c(c3)OCO4)cc2OC[C@@H](C)N(CC2CC2)C[C@@H]1C	6
O=C(Cc1cccnc1)N1CC(=O)N2[C@H](C1)[C@H](c1ccc(C3=CCCC3)cc1)[C@@H]2CO	2
O=C(NCC1CC1)[C@@H]1[C@@H](CO)[C@@H]2Cn3c(ccc(-c4ccncc4)c3=O)[C@H]1N2CC1CC1	-2
Cc1noc(C)c1S(=O)(=O)Nc1ccc2c(c1)CC(=O)N([C@H](C)CO)C[C@H](C)[C@@H](CN(C)S(=O)(=O)c1ccc(F)cc1)O2	-1
COc1cccc(-c2ccc3n(c2=O)C[C@H]2[C@H](CO)[C@@H](C(=O)NCC4CC4)N(C(C)=O)[C@@H]32)c1	21
CN1[C@@H]2Cn3c(ccc(C4=CCCC4)c3=O)[C@H]1[C@@H](C(=O)NC1Cc3ccccc3C1)[C@@H]2CO	-5
O=C(Nc1ccc(Cl)c(Cl)c1)N[C@H]1CC[C@@H](CCn2cc(C3CCCCC3)nn2)O[C@@H]1CO	-11
CCNC(=O)c1cc2c(c(-c3cccc(-c4cccc(F)c4)c3)n1)[C@@H](CCO)N([S@](=O)C(C)(C)C)C2	-24
C[C@@H](O)C#Cc1cnc2c(c1)C(=O)N([C@@H](C)CO)C[C@H](C)[C@H](CN(C)C(=O)c1ccccc1)O2	9
COc1ccccc1-c1ccc2c(c1)[C@@H]1[C@@H](CCN1C(=O)C1CCOCC1)[C@H](CO)N2	-2
C[C@H](CO)N1C[C@H](C)[C@H](CN(C)Cc2ccc(Oc3ccccc3)cc2)Oc2ccc(NC(=O)NC3CCCCC3)cc2CC1=O	-26
COc1ccccc1-c1cccc(-c2nc(C(=O)N3CCN(C)CC3)cc3c2[C@@H](CCO)N([S@](=O)C(C)(C)C)C3)c1	-1
O=C(C[C@H]1C=C[C@@H](NC(=O)C2CCC2)[C@@H](CO)O1)NCc1ccccc1Cl	2
COc1ccc(NC(=O)N(C)C[C@@H]2OCc3ccccc3-c3ccccc3C(=O)N([C@@H](C)CO)C[C@@H]2C)cc1	29
CO[C@H]1CC[C@@H]2CCOc3ccc(C#N)cc3C(=O)N(C)C[C@@H](OC)[C@@H](C)C(=O)N(C)C[C@@H]1O2	31
CCS(=O)(=O)NCC[C@H]1CC[C@H](NC(=O)C2CC2)[C@H](CO)O1	5
SMILES	Vaccinia inh
C[C@H]1CN([C@@H](C)CO)C(=O)c2cccc(NC(=O)c3cnccn3)c2O[C@H]1CN(C)Cc1ccc(C(=O)O)cc1	22
O=C(C[C@H]1C[C@H]2c3cc(NC(=O)CC4CC4)ccc3O[C@H]2[C@@H](CO)O1)NCCc1ccccc1	4
C[C@@H]1CCCCO[C@@H](CN(C)C(=O)Nc2ccc(F)cc2)[C@H](C)CN([C@@H](C)CO)C(=O)c2cc(NS(=O)(=O)c3ccc(Cl)cc3)ccc2O1	32
O=C(C[C@H]1C[C@@H]2c3cc(NS(=O)(=O)c4ccccc4)ccc3O[C@@H]2[C@@H](CO)O1)N1CCCCC1	11
CCN1[C@@H]2c3ccc(-c4cccc(C(=O)N(C)C)c4)c(=O)n3C[C@@H]2[C@@H](CO)[C@@H]1C(=O)N(C)C	-1
C[C@H](CO)N1C[C@H](C)[C@@H](CN(C)C(=O)Nc2ccccc2)Oc2ccc(NS(=O)(=O)c3cccs3)cc2CC1=O	19
C[C@@H]1CCCCO[C@@H](CN(C)C(=O)C2CCCCC2)[C@H](C)CN([C@@H](C)CO)C(=O)c2cc(NC(=O)c3ccncc3)ccc2O1	-6
CN1CCN(C(=O)c2cc3c(c(-c4cccc(Br)c4)n2)[C@H](CCO)N([S@@](=O)C(C)(C)C)C3)CC1	5
